Screening results from PubChem BioAssay.
TDP1 cell CPT = growth inhibition of DT40 Tdp1-/-;hTDP1 cells with camptothecin (screen for TDP1 inhibitors); chicken DT40 Tdp1-/-;hTDP1 cells + 20 nM CPT, ATP luminescence, 48 h; Potency, µM (highest dose often 46.2 µM), without a hit: at the highest dose activity change, negative = growth inhibition, hits mostly inhibitors; 420,000 compounds, 12% hits; AID 686979; also: nearly all actives have a fitted effect of over 55% in size
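Chicken DT40 Tdp1-/- cells stably complemented with human TDP1 were seeded at 400 cells/well in medium containing 20 nM camptothecin, exposed to pin-transferred compounds, and grown at 37 °C for at least 48 hr. Viability was read as ATP luminescence.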
HT1080-NT tox = kills 2HG-producing HT-1080-NT fibrosarcoma cells; HT-1080-NT fibrosarcoma viability, CellTiter-Glo ATP luminescence, 48 h; Potency, µM (highest dose often 46.1 µM), inactives show at the top dose activity, negative = less viability, actives largely listed as cytotoxic; 360,000 compounds, 1.6% hits; AID 686970;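 also: NT is the 2HG producing partner of a matched IDH1 knockdown line; 0% = DMSO-treated cells and -100% = media-only wells without cells; nearly all actives have a fitted effect of over 55% in size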
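Read-out is CellTiter-Glo luminescence after 10 minutes at room temperature, following 48 hours' compound treatment of HT-1080-NT cells (750 cells/well, RPMI, 5% FBS, 37 degrees C).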
KB-V1 MDR tox = KB-V1 MDR subline cytotoxicity; KB-V1 MDR cells viability, CellTiter-Glo, 72 h; Potency, µM (series often up to 46.1 µM), most hits filed as cytotoxic; 400,000 compounds, 3.4% hits; AID 1347076; also: nearly all actives have a fitted effect of over 60% in size
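KB-V1 MDR subline cells in DMEM (phenol-red free, 10% FBS) exposed to compounds in qHTS concentration series for 72 h at 37 degrees C. Viability read by CellTiter-Glo luminescence; concentration-effect curves fitted after normalization and correction.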
DT40 TDP1 no CPT = qHTS for Inhibitors of human tyrosyl-DNA phosphodiesterase 1 (TDP1): qHTS in cells in absence of CPT; DT40 Tdp1-/- hTDP1 cells, no CPT, ATP luminescence, 48 h; 420,000 compounds, 15% hits; Potency, µM (doses to about 46.2 µM), for inactives: top-dose activity change, negative = growth inhibition, actives largely listed as inhibitors; also: nearly all actives have a fitted effect of over 55% in size
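Growth of hTDP1-complemented DT40 Tdp1-knockout cells is measured by ATP luminescence after at least 48 hr compound exposure at 37 °C, with DMSO substituting for the 20 nM CPT used in the parallel screen.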
HT1080 IDH1KD tx = kills HT-1080 cells with IDH1 knockdown. 360,000 compounds, 2% hits. HT-1080 IDH1 knockdown viability, ATP luminescence, 48 h. Potency, µM (top dose mostly 46.1 µM), without a hit: at the highest dose activity, negative = toxicity, usual class: cytotoxic. AID 686971;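 also: 0% = DMSO wells and -100% = cell-free medium wells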
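Luminescent ATP read-out (CellTiter-Glo, 10 min at room temperature) after 48 h compound exposure at 37 °C gave viability of IDH1-knockdown HT-1080 cells. Activity was normalised to DMSO and cell-free wells, then fitted as concentration-response curves.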
KB-3-1 cytotox = KB-3-1 parental cell cytotoxicity. KB-3-1 viability, CellTiter-Glo ATP luminescence, 72 h. Potency, µM (series often up to 46.1 µM), actives largely listed as cytotoxic. 400,000 compounds, 1.4% hits. AID 1347075; also: nearly all actives have a fitted effect of over 60% in size
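Parental KB-3-1 adenocarcinoma cells in phenol-red-free DMEM with 10% FBS were pin-treated with compounds at several concentrations, incubated 72 h at 37 °C, and viability read by CellTiter-Glo luminescence; concentration-effect curves were fitted after normalization.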
Numbers without * were called inactive; i = inactive; ? = inconclusive; . = no result given; [ ] = dose if it differs, or a comment. A selection: hits, their analogues and other compounds. The true share with any hit is near 19%. Calls follow the shape of the dose curve; as a rule, active = well fitted curve in the direction sought with a large enough effect; inconclusive = small, poorly fitted or top-dose-only effect, or another doubt; inactive = no such curve, though single readings can be large; an effect the other way counts as inactive or inconclusive. Unless noted, % is scaled to controls: 0 for no effect and ±100 for the full control effect; potency is read from the fitted curve at half-maximal effect.

SMILES | TDP1 cell CPT | HT1080-NT tox | KB-V1 MDR tox | DT40 TDP1 no CPT | HT1080 IDH1KD tx | KB-3-1 cytotox
Nc1nc(-c2cc3ccccc3o2)cs1 | 6% | 6% | i | -16% | -2% | i
COc1ccc(NC(=O)CCS(=O)(=O)c2ccc(Br)s2)cc1 | ? | -9% | i | ? | -14% | i
CCOc1ccc2c(c1)c(=O)c(C(=O)c1ccccc1)cn2Cc1ccccc1 | 21µM* | . | i | 15µM* | . | i
COc1cc(C(=O)NC(=S)Nc2ccc([N+](=O)[O-])cc2)cc(OC)c1OC | 2% | -5% | i | 3% | -9% | i
COc1ccc2cc(C(=O)c3ccccc3)c(=O)oc2c1 | -21% | 11% | i | -9% | 0% | i
Cc1nn2c(NCCCN(C)C)c3c(nc2c1-c1ccccc1)CCCC3 | ? | ? | ? | ? | ? | i
CCNC(=O)c1c2c(nc3ccccc13)C(=O)N(C1CCCCC1)C2 | -19% | . | i | -19% | . | i
COc1cccc(C(C)(O)c2nc(-c3ccc(F)c(Cl)c3)cs2)c1 (stereo not drawn) | ? | ? | i | ? | -28% | i
COc1ccc(NS(=O)(=O)c2cc(NC(=O)c3ccc(=O)[nH]n3)ccc2C)cc1 | 18µM* | 26µM* | ? | 18µM* | ? | ?
CCc1nc2ccc(C(=O)NCc3ccc(OC)cc3)cn2c1N(C)Cc1ccc(OC)cc1 | ? | -8% | i | 21µM* | -13% | i
FC(F)Oc1ccc(-n2cc(-c3ccc(Cl)cc3)[n+]3c2CCCCC3)cc1 | 4.6µM* | 0% | i | 4.6µM* | -7% | ?
O=C(NCCOC(=O)c1ccc([N+](=O)[O-])cc1)c1cccnc1 | -9% | 8% | ? | -7% | 4% | i
CCOC(=O)c1c(NC(=O)COC(=O)c2ccc(C)s2)sc2c1CC(C)(C)NC2(C)C | ? | -2% | i | 18µM* | -8% | i
Cc1ccc(NC(=O)C(Cc2ccccc2)NS(=O)(=O)c2cccs2)cc1Cl (stereo not drawn) | -2% | . | i | 3% | . | i
O=C(Cc1ccc(Cl)cc1)Nc1ccccc1C(=O)N1CCCC1 | -1% | -4% | i | -13% | 0% | i
CCN(C(=O)COC(=O)CSc1ccc(C(N)=O)cc1[N+](=O)[O-])C1CCCCC1 | -27% | -4% | . | -14% | 0% | .
CN(C)c1ccc(C(C(=O)NCc2ccccc2)N(Cc2ccco2)C(=O)c2snc(C(N)=O)c2N)cc1 (stereo not drawn) | 15µM* | -27% | ? | 8.2µM* | ? | ?
CCOc1ccc(OCCN2C(=O)NC(Cc3c[nH]c4ccccc34)C2=O)cc1 (stereo not drawn) | ? | -4% | ? | -26% | -8% | i
COC(=O)c1cn(CCOc2ccccc2OC)c2ccccc12 | 18µM* | -16% | ? | 15µM* | -27% | ?
Cc1ccccc1C(=O)N1CCN(c2ccc(NC(=S)NC(=O)c3ccco3)cc2)CC1 | 23µM* | ? | i | 26µM* | ? | ?
CN(C)CCN(C(=O)c1cccs1)c1nc2cc3c(cc2s1)OCCO3 | ? | -7% | i | 23µM* | 0% | i
CNC(=O)CN1C(=O)COc2ccc(S(=O)(=O)N3CCC(C)CC3)cc21 | . | . | ? | . | . | i
COc1ccc(CCN2CC(C(=O)Nc3ccccc3F)CC2=O)cc1OC (stereo not drawn) | 0% | 15% | i | -12% | 3% | i
CCOc1ccc(N=Cc2ccc([N+](=O)[O-])cc2)c(O)c1 | 23µM* | -19% | ? | 12µM* | -14% | i
C=CC[C@H](CC(=O)N(CCO)Cc1ccccc1)C(=O)N[C@H](COC(=O)[C@@H](CC=C)Cc1ccc(F)cc1)C(C)(C)C | ? | -30% | i | ? | ? | i
SMILES | TDP1 cell CPT | HT1080-NT tox | KB-V1 MDR tox | DT40 TDP1 no CPT | HT1080 IDH1KD tx | KB-3-1 cytotox
COC(=O)C1CCN(C2=C(NS(=O)(=O)c3ccc(Cl)cc3)C(=O)c3ccccc3C2=O)CC1 | ? | ? | i | -17% | ? | ?
COc1ccc(C(=NNc2ccccc2C(=O)O)c2ccc(OC)cc2)cc1 | ? | -3% | ? | -17% | 14% | i
COc1ccc(C(C#N)=C2C=CC(=NO)C(C)=C2Cl)cc1 | 10µM* | 1% | i | 7.3µM* | -24% | i
COC(=O)CC1COc2ccccc2N1S(=O)(=O)c1ccc(OC)cc1 (stereo not drawn) | 3.7µM* | ? | ? | 5.2µM* | 10µM* | 18µM*
CCOC(=O)c1cnc2cc(C(F)(F)F)ccc2c1N1CCN(c2cccc(Cl)c2)CC1 | ? | . | i | 23µM* | . | i
Cc1ccc(CCNC(=O)CCn2nc(-c3ccc(Cl)cc3)ccc2=O)cc1 | ? | . | i | 23µM* | . | i
CCC(C)c1ccccc1N1CC(C(=O)Nc2ccc(S(=O)(=O)N3CCOCC3)cc2)CC1=O (stereo not drawn) | 23µM* | -3% | i | 23µM* | 5% | i
Cc1cc(NC(=O)c2noc3c2CCCCC3)nn1Cc1ccc(Cl)cc1 | -29% | 2%[9.24 µM] | i | -29% | -7% | i
NC(=O)NC(Cc1ccccc1)C(=O)NNC(=O)COc1ccccc1Cl (stereo not drawn) | 2% | 3% | i | -8% | 7% | i
CCN(CC)C(=O)CN(c1cc2c(cc1OC)oc1ccccc12)S(=O)(=O)c1ccccc1 | 18µM* | -14% | ? | ? | -11% | ?
COc1ccc(C(=O)NCCn2cc(SCc3cccc(F)c3)c3ccccc32)cc1OC | 9.2µM* | . | ? | 4.6µM* | . | ?
CC(C)C1OC(CCc2ccccc2)Cc2[nH][nH]c(=O)c21 (stereo not drawn) | -23% | ? | i | 23µM* | ? | i
O=C(N1CCN(CCO)CC1)N1c2ccccc2C=Cc2ccccc21 | 7% | 0% | i | ? | -5% | i
CCOc1ccc2nc(NC(=O)c3nc(SCc4ccccc4C)ncc3Cl)sc2c1 | 13µM* | . | i | 2.9µM* | . | i
CCc1ccc(CNC(=O)c2c3c(nc4ccccc24)C(=O)N(C2CCCCC2)C3)cc1 | ? | . | 13µM* | 16µM* | . | i
COCC1CCCC1OS(N)(=O)=O (stereo not drawn) | 10% | 0% | i | -4% | 14% | i
Cc1cc(C)c(C)c(S(=O)(=O)N2CCC(C(=O)Nc3ccncc3)CC2)c1C | ? | ? | i | 8.2µM* | ? | i
CCN(C[C@H]1N[C@@](Cc2ccccc2)(C(=O)OC)[C@H]2C(=O)N(C)C(=O)[C@@H]12)C(=O)Nc1ccc(C(F)(F)F)cc1 | 16µM* | 7% | i | ? | -2% | i
